According to PubChem BioAssay AID1259422 (The Scripps Research Institute Molecular Screening Center, 2018):
In all, about 640,000 compounds went through this assay and about 9,300 (1.5%) were called active. The full list was thinned out, with actives kept by preference. A number with no mark means an inactive call. Cut-off read from the data, not from the text of the source: active = inhibition above about 32%; inactive = the rest.

assay: TEAD-YAP interaction inhibition, primary screen, TEAD-YAP interaction inhibitor project, luminescence, HEK-TIYL cells (AID 1259422); settings: TEAD-Gal4/YAP UAS-luciferase luminescence, at 9.12 µM, hits give high values;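 note: 0% = median of test compound wells and 100% = reference inhibitor wells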

Compound	inhibition
CC(C)=CC(=O)Nc1ccc2c(c1)OCCO2	12.2%
COc1ccc(Nc2ncnc3ccc(Br)cc23)cc1	33.4% (active)
c1ccc(Nc2nccc(Nc3ccc(N4CCOCC4)cc3)n2)cc1	16.2%
Cc1ccc2nc3c(cc(C#N)c(=O)n3-c3cccc(Cl)c3)c(=O)n2c1	-0.14%
CN(C)c1nc(N)nc(CSc2ccccn2)n1	-4.14%
Cc1cnc(Nc2ccc(C(F)(F)F)cc2)nc1Nc1ccccc1	11.3%
O=C1c2cc(O)ccc2-c2ccc(O)cc21	-8.01%
C/C(CC(=O)NC1CCCC1)=N\NC(=O)COc1cccc(C)c1	-8.3%
CCOC(=O)C1=CN(Cc2ccc(F)cc2)C=C(C(=O)OCC)C1c1cccc(OCc2ccccc2)c1	10.8%
Cc1ccc(S(=O)(=O)n2nc(C#N)c(C#N)c2N)cc1	-5.77%
CC(NC(=O)CCc1ccccc1)c1nnc2n1CCN(Cc1cccc(F)c1F)CC2 (centres undefined)	-34.9%
CCCCC(=O)NC1(C(F)(F)F)C(=O)N(C2CCCCC2)C(C)=C1C(=O)OCC (centres undefined)	18.5%
COc1ccc(-n2c(C)cc(C(=O)COC(=O)COc3ccccc3C=O)c2C)cc1	5.99%
CCCNC(=O)CCCc1nc(-c2ccc(Cl)cc2)no1	25.2%
COc1ccc(CSc2n[nH]c(C)n2)cc1Cl	44.5% (active)
COc1cc(C(=O)N/N=C\c2ccc(-c3cccc(C(=O)O)c3)o2)cc(OC)c1OC	64.9% (active)
Cc1ccc(N2CCN(C(=O)c3c(F)cccc3Cl)CC2)nn1	-8.28%
Cc1ccc(Nc2nc3nonc3nc2Nc2ccccc2F)cc1	69.4% (active)
O=C(NCCCO)/C(=C/c1ccc([N+](=O)[O-])cc1)NC(=O)c1ccco1	1.95%
c1cnc(Nc2nc(Nc3ccc(N4CCOCC4)cc3)c3ncn(-c4ccsc4)c3n2)nc1	51.1% (active)
CC(C)CCNS(=O)(=O)c1ccc2[nH]c3nc4nc(-c5ccc(Br)cc5)cn4nc3c2c1	6.91%
Cc1ccc(-n2ncc3c(NCc4ccco4)ncnc32)cc1	-76.8%
CCS(=O)(=O)c1cc([N+](=O)[O-])c(Sc2ccccc2N)s1	75.8% (active)
O=C(O)CCN1C(=O)/C(=C\c2ccc(C(=O)O)cc2)SC1=S	-5.44%
COc1ccc(CCNC(=O)CCS(=O)(=O)c2cccc3cccnc23)cc1OC	10.6%

Compound	inhibition
Cc1ccc2c(c1)NC(=O)C(CC(=O)NCCN(C)C1CCCCC1)O2 (centres undefined)	-13.3%
c1ccc(-n2nnnc2SCc2nc3ccccc3s2)cc1	-47.7%
CC(Oc1cccc2cccnc12)C(=O)NNC(=S)NC(=O)c1cc2ccccc2oc1=O (centres undefined)	3.86%
COC(=O)c1ccc(CSc2cc(N3CCN(c4ccccc4F)CC3)ncn2)o1	-17.6%
Cc1cc(C(=O)N2CCN(c3cccc(Cl)c3)CC2)ccc1[N+](=O)[O-]	3.11%
O=c1c2nccnc2[nH]c(=S)n1CCc1ccccc1	32.2% (active)
Cc1ccc(-c2nn3cc(-c4ccccc4)c4c3n2CCCC4)cc1	-4.85%
O=C(NC1CC1)C1CCN(C(=O)c2sccc2-n2cccc2)CC1	0.5%
Cn1c(C2COc3ccccc3O2)nc2ccc(-c3cn[nH]c3)cc21 (centres undefined)	-90.1%
O=C(COc1ccc(Cl)c(Cl)c1)NC(Cc1ccccc1)C(=O)O (centres undefined)	9.8%
Cc1cc(C(=O)N2CCOCC2)c2ccccc2n1	6.26%
CC(=O)/C(C(=N)N1CCN(c2cccc(Cl)c2)CC1)=C(/C)O	-6.64%
CCc1cc2c(=O)c(-c3ccc4c(c3)OCCCO4)coc2cc1OC(=O)N1CCOCC1	-8.61%
CC(=O)c1cccc(NC(=O)c2ncoc2-c2ccc(Cl)cc2)c1	2.52%
O=C1NC2(CCN(C(=O)CCn3ncc4ccccc43)CC2)Nc2ccccc21	-11.1%
CCOc1ccc(NCCC(=O)c2ccc3c(c2)OCO3)cc1	6.84%
Cc1ccc2oc(-c3ccc(C)c(NC(=O)c4ccc([N+](=O)[O-])o4)c3)nc2c1	-28.6%
CC(NC(=O)CSCc1ccccc1Cl)c1ccccc1 (centres undefined)	-4.44%
Nc1nc(NCc2cccnc2)nc2c1ncn2-c1ccsc1	-5.56%
CC(=O)Nc1ccc2nc3c(cc2c1)[nH]c1ccccc13	32.4% (active)
O=C(Nc1ccc(-c2nc3ccccc3o2)cc1)c1ccc(Oc2ccccc2)cc1	-4.71%
Cc1cc(C)n(-c2nc(Nc3ccc(OC(F)(F)F)cc3)nc(-n3nc(C)cc3C)n2)n1	-10.5%
NC1=NC(=O)/C(=C\c2ccc3c(c2)OCO3)S1	46.8% (active)
Cc1ccc(CC(=O)Nc2ncccn2)cc1	1.2%
Cc1ccc[n+](CC(=O)c2ccc(Cl)cc2)c1C	1.36%

Compound	inhibition
O=C(CN(c1cc(C(F)(F)F)ccc1Cl)S(=O)(=O)c1ccccc1)NCc1ccncc1	3.78%
O=C(NCCOc1ccccc1)c1cnc(N2CCN(c3ccccn3)CC2)s1	-4.73%
Cc1ncn(-c2ccc(Nc3ncc4cccc(-c5ccc6scnc6c5)c4n3)cc2)n1	3.89%
CCCCOC(=O)C1=C(C)NC2=C(C(=O)CC(C)(C)C2)C1c1ccc(Cl)cc1Cl (centres undefined)	1.21%
CCc1nc(SCC(N)=O)c2c3c(sc2n1)CCCC3	-22.7%
COc1ccccc1C1C2=C(COC2=O)Nc2cc3c(cc21)OCO3 (centres undefined)	54% (active)
C=CCN(CC=C)C(=O)/C=C/c1cccc([N+](=O)[O-])c1	7.6%
CC(=O)NC(c1cccs1)c1cc(Cl)c2cccnc2c1O (centres undefined)	80.8% (active)
CCOc1ccc(-n2cc(-c3ccccc3)c3c(N4CCCC(C)C4)ncnc32)cc1 (centres undefined)	-7.09%
CC(=O)Oc1ccc(N(C(C)=O)S(=O)(=O)c2c(C)cc(C)cc2C)cc1	-4.17%
COc1ccccc1NC(=O)Cn1ccc2ccccc2c1=O	-0.57%
Cc1ccc(NC(=O)/C(=C/c2ccc(Cl)cc2)NC(=O)c2ccco2)cc1	-3.43%
COC(=O)c1sc(NC(=O)C2CCCCC2)c(C#N)c1C	1.29%
C/C(=N\NC(=O)Cc1cccn1C)c1ccc(O)cc1	-12.8%
CCOc1ccc(NC(=O)c2ccc(Br)c(S(=O)(=O)N3CCCC3)c2)cc1	35.5% (active)
CC(=O)CN1C(=O)c2ccccc2S1(=O)=O	-8.06%
COc1ccc(-c2cnnc(N(C)CCC3CCOCC3)n2)cc1	-22.1%
CC(=O)NCCCc1ccc(-c2csc(N)n2)cc1	56.7% (active)
COc1ccc(-c2cc(C(F)(F)F)n3nc(C(=O)NCc4ccccc4Cl)cc3n2)cc1	-8.37%
CCCCOc1ccc(-c2[nH]nc3c2C2(C(=O)Nc4ccc(C)c(Br)c42)C(C#N)=C(N)O3)cc1 (centres undefined)	3.07%
O=c1oc2ccccc2cc1-c1nnc(Nc2cccc3ccccc23)s1	-25.6%
O=C1c2ccccc2S(=O)(=O)N1c1ccc(Cl)cc1Cl	6.48%
Cc1nc2ccccc2n1CC(O)COc1ccc(N)cc1 (centres undefined)	10.8%
COc1ccc(-c2nc(NCCO)c3ncn(-c4ccsc4)c3n2)cn1	41.7% (active)
CCCCCCOc1cccc(NC(=O)Cn2c(-c3nonc3N)nc3ccccc32)c1	10.4%

Compound	inhibition
COc1ccccc1NC(=O)CSc1n[nH]c(C)n1	5.98%
O=C(O)CCC(=O)N1CCC(c2nc3ccc(Cl)cc3[nH]2)CC1	1.09%
CNC(=O)c1ccccc1Nc1cc(Nc2ccc(N3CCOCC3)cc2OC)ncc1F	6.22%
O=c1oc2ccccc2cc1-c1ccc(Cl)cc1	-27%
O=C(N/N=C/c1cc(Br)ccc1O)c1ccc(=O)[nH]n1	14.8%
CCN(CC)S(=O)(=O)c1ccc2nc(NC(=O)CC(C)C)sc2c1	42.2% (active)
Cn1c(SCC(=O)N2CCCCCC2)nnc1-c1ccncc1	5.85%
CSc1cccc(Nc2nc3ccccc3n3cnnc23)c1	-29.4%
CCOc1ccc(-c2nc(-c3cccc([N+](=O)[O-])c3)no2)cc1	-19.3%
Cc1ncn(-c2ccc(Nc3nccc(N4CCc5[nH]ncc5C4)n3)cc2)n1	49.9% (active)
CCCOc1c(Cl)cc(/C=C/C(=O)O)cc1OC	4.32%
CCOC(=O)c1c(C)[nH]c(C(=O)OCC(=O)Nc2ccccc2C(C)(C)C)c1C	7.06%
CCOCCCNC(=O)C1CCC(=O)N1C1CCCCC1 (centres undefined)	-0.7%
Cc1ccc(Nc2nc3nonc3nc2NNc2ccccc2)cc1Cl	-9.84%
CN(c1ncnc2c1cnn2-c1ccc(Cl)cc1)C1CCCCC1	63.9% (active)
CC(=O)Oc1cccc(C(=O)Nc2ccc(C)c(C)c2)c1	62.5% (active)
CC(=O)c1cccc(NC(=O)c2nn3c(C(F)(F)F)cc(-c4ccc(Br)cc4)nc3c2Cl)c1	2.9%
CC(C)(C)c1ccc(OCC(=O)Nc2cc([N+](=O)[O-])ccc2O)cc1	77.8% (active)
O=C(CSc1nc2ccccc2s1)Nc1ccc(O)c(C(=O)O)c1	-2.73%
CCn1c(=O)cc(SCC(=O)Nc2cccc([N+](=O)[O-])c2C)c2ccccc21	-12.2%
Clc1ccccc1OCc1nn2c(Cc3ccccc3)nnc2s1	-7.7%
Clc1ccc(CN2CCN(/N=C/c3c(Cl)nc4ccccn34)CC2)cc1	35.3% (active)
COc1ccc(S(=O)(=O)NCCN)cc1	4.56%
Cc1nc2ccc(C(=O)OCC(=O)c3ccc([N+](=O)[O-])cc3)cc2nc1C	3.04%
